A number with no mark means an inactive call.
Test system: Vero E6 infected with SARS-CoV-2
Experiment: inhibition of SARS-CoV-2 cytopathic effect; higher = more antiviral protection, active = above 15
Details: 48 h

| SMILES | inhibition of SARS-CoV-2 cytopathic effect (1 nM) [%] | inhibition of SARS-CoV-2 cytopathic effect (8.33 nM) [%] | inhibition of SARS-CoV-2 cytopathic effect (100 nM) [%] | inhibition of SARS-CoV-2 cytopathic effect (833.33 nM) [%] | inhibition of SARS-CoV-2 cytopathic effect (10000 nM) |
| --- | --- | --- | --- | --- | --- |
| CC1(C)S[C@@H]2[C@H](NC(=O)[C@H](NC(=O)N3CCN(S(C)(=O)=O)C3=O)c3ccccc3)C(=O)N2[C@H]1C(=O)O [mezlocillin] | -0.34 | 0.68 | -1.11 | -0.82 | 0.79% |
| Cn1nc(-c2ccc(C(F)(F)F)cc2)nc2c(=O)n(C)c(=O)nc1-2 [walrycin-B] | -1.05 | -0.74 | 1.15 | 12.5 | -12.8% |
| COc1cc2c(cc1OC)-c1c(C)c3ccc(OC)c(OC)c3c[n+]1CC2 [dehydrocorydaline] | -0.53 | 0.34 | -1 | -1.37 | 0.05% |
| CCNC(=O)C[C@@H]1N=C(c2ccc(Cl)cc2)c2cc(OC)ccc2-n2c(C)nnc21 | -1.97 | -1.13 | 0.74 | -0.08 | -9.5% |
| CCN1CCN(C(=O)N[C@@H](C(=O)N[C@@H]2C(=O)N3[C@@H]2SC(C)(C)[C@@H]3C(=O)O)c2ccccc2)C(=O)C1=O [piperacillin] | -0.76 | 0.86 | -1.44 | -0.01 | 0.01% |
| Cc1oc2nc3c(c(NC(=O)CN4CCCC4=O)c2c1C)CCCC3 | 0.92 | -2.29 | -0.3 | -0.97 | 0.5% |
| COc1ccc2c(C)nc(Nc3nc(C)c(C)c(O)n3)nc2c1 [madrasin] | -1.29 | 0.26 | 1.24 | 0.66 | 30.8% (active) |
| O=C(O)[C@H]1CCCN(CCC=C(c2ccccc2)c2ccccc2)C1 (racemic) | -0.52 | -1.42 | -2.13 | -4.16 | -2.22% |
| CCn1c(N)c(C(=O)NC)c(=O)c2ccc(C#C[C@@](C)(O)COC)nc21 | 0.13 | -0.62 | -1.69 | 0.68 | 6.9% |
| Cc1nc(Nc2ccc(F)cc2)nc(N2CCc3ccccc3C2C)c1C (stereo not given) [revaprazan] | 0.41 | 1.64 | 2.31 | 1.17 | 1.72% |
| Cc1ccc(-c2ncn(-c3ccc(Nc4nccc(-c5cccc(N6CCOCC6)c5)n4)cc3)n2)cn1 | -4.9 | -4.6 | -3.08 | -5.23 | -2.89% |
| Cn1cc(C2=C(c3cn(CCCSC(=N)N)c4ccccc34)C(=O)NC2=O)c2ccccc21 [bisindolylmaleimide-IX] | -1.28 | -0.79 | -3.04 | 1 | -1.54% |
| Nc1ccc(O)c(C(=O)O)c1 [mesalazine] | 1.06 | -2.08 | 1.03 | -1.05 | -2.08% |
| Fc1ccc(-c2nc3n(c2-c2ccncc2)CCS3)cc1 | 1.58 | -0.78 | -1.15 | -1.03 | -1.09% |
| N#Cc1cccc(C(=O)Nc2cc(-c3ccccc3)nn2-c2ccccc2)c1 | 1.77 | 4.71 | 3.47 | 3.43 | 1.98% |
| O=C1c2ccccc2C(Cc2ccnc(F)c2)(Cc2ccnc(F)c2)c2ccccc21 | 0.2 | 0.21 | 5.3 | 2.26 | -2.51% |
| O=C(N[C@H]1CN2CCC1CC2)c1cc2cccc(Cl)c2s1 | -0.49 | -1.25 | 2.35 | -1.74 | -7.63% |

— the supplement of paper PMC13380429
